# Source: PubChem BioAssay AID485317 (Broad Institute, 2010)
# About 11,000 (3.8%) of roughly 290,000 compounds were called active. The sample holds actives, similar compounds and a random draw of the others, so the mix is not that of the screen.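 How the source made its calls: active means mean replicate inhibition above about 79%, with every replicate also reaching it (limit read from the data); inconclusive means only one of the two criteria met; inactive means mean below limit and not every replicate reaching it.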
# Biological target: FAD-linked sulfhydryl oxidase ALR (Homo sapiens) (UniProt P55789)
# Test: inhibitors of human ALR sulfhydryl oxidase, primary screen, biochemical, H2O2 detection, HRP-luminol luminescence, single point (AID 485317)
# Details: purified ALR, DTT oxidation, active compounds read high, concentration not given here
# Sequence of FAD-linked sulfhydryl oxidase ALR (Homo sapiens) (P55789 whole entry, looked up): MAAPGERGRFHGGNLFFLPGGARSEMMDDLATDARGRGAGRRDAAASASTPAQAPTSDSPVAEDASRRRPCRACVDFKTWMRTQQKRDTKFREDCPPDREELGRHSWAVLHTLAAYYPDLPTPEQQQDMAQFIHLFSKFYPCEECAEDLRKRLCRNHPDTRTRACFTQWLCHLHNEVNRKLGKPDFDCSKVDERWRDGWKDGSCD
row,SMILES,inhibition
1,COc1ccccc1OCCCCCCN1CCN(C)CC1,-12.6% (inactive)
2,CCN(CC)CCCSc1nc2ccccc2s1,-9.41% (inactive)
3,COc1cc(Cl)c(C)cc1NC(=O)CSc1nnc(-c2cccnc2)n1Cc1ccco1,20.1% (inactive)
4,CC(C(=O)Nc1ccc(S(=O)(=O)N2CCCC2)cc1)N(C)Cc1ccc(F)cc1 (centres undefined),-1.06% (inactive)
5,Cc1nc2ccccc2nc1N/N=C/c1ccc(O)cc1O,95.7% (active)
6,Cc1ccc(NNC(=O)c2c(F)cccc2Cl)cc1Cl,98.7% (active)
7,O=C(O[C@@H]1[C@H](Cc2ccccc2)NS(=O)(=O)[C@H]2C[C@@H]3C=C[C@]12O3)c1ccccc1Br,6.25% (inactive)
8,Cc1ccc(N=Nc2c(C)[nH]n(-c3ccccc3)c2=O)cc1,-12.7% (inactive)
9,CCn1c(SCc2ccccc2)nc2cc(OC)c(OC)cc2c1=O,-2.54% (inactive)
10,CC(C)C(NC(=O)c1c(F)cccc1F)C(=O)NNC(=O)c1ccccc1 (centres undefined),-7.7% (inactive)
11,O=C1c2ccccc2C(=O)N1CCC#Cc1ccc2cc(C3(O)CCCCC3)oc(=O)c2c1,-19.8% (inactive)
12,O=C(NCC#CCSc1nnc(-c2cccc3ccccc23)o1)c1cccs1,-4.12% (inactive)
13,CCC(C)N(C(=O)COC(=O)c1nc(Cl)ccc1Cl)C1CCS(=O)(=O)C1 (centres undefined),0.398% (inactive)
14,Cc1nn(CC#N)c(=O)n1N(C)c1ncc(C(F)(F)F)cc1Cl,0.914% (inactive)
15,O=C(CCCOc1ccccc1)NCc1ccco1,86.9% (active)
16,O=C(COC(=O)/C=C/c1nc2ccccc2s1)Nc1ccccc1Oc1ccccc1,28.6% (inactive)
17,CC(C)c1ccc(/C=C/C(=O)NNC(=O)c2cccnc2)cc1,3.18% (inactive)
18,CC(OC(=O)c1ccc(-n2cnnn2)cc1)C(=O)NCc1ccccc1 (centres undefined),0.686% (inactive)
19,Cc1cc(NC(=O)CSc2ncc(C(F)(F)F)cc2Cl)no1,-1.5% (inactive)
20,CCCCN1C(=O)/C(=C2/C=CC=CN2C)SC1=S,99% (active)
21,Cc1cc(NC(=O)CSCC(=O)NC(C)c2ccccc2)no1 (centres undefined),-11.9% (inactive)
22,CC(=O)C1=C(O)C(=O)N(c2ccc(Br)cc2)C1c1ccc([N+](=O)[O-])cc1 (centres undefined),96.7% (active)
23,COc1cc(-c2c(-c3ccc4c(c3)OCO4)noc2C)ccc1F,3.17% (inactive)
24,CC1(C)CC[C@@]2(C(=O)O)C(C1)C1=CCC3[C@@]4(C)CC[C@H](O)C(C)(C)C4CC[C@@]3(C)[C@]1(C)C[C@H]2O (some centres undefined),-9.85% (inactive)
